From PubChem BioAssay
Active and inactive are the calls of the source.

Columns and labels:
[1] = system: PRMT1 (protein arginine N-methyltransferase 1); assay: PRMT1 binders on small-molecule microarrays, primary screen, biochemical, small-molecule microarray, 635 nm fluorescence (AID 1088); settings: small-molecule microarray binding, higher = more signal;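 also: binding of Prmt1 protein to compounds spotted on small-molecule microarray slides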
[2] = yeast growth modulation, basal conditions, primary screen, YJM789 clinical isolate, OD600, 24 h (AID 1089);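 also: growth of clinical yeast isolate S. cerevisiae YJM 789 seeded 1000 cells per well; test concentration not given here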; settings: S. cerevisiae YJM789 growth, higher = more signal, called active from +8 up or from −8 down
[3] = fission yeast growth modulation, primary screen, strain 972, OD600, 24 h, no modulator (AID 1090);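 also: basal condition with compound alone and no growth modifier present; test concentration not given here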; settings: S. pombe 972 growth, higher = more signal, called active from +8 up or from −8 down
[4] = S. cerevisiae growth modulation with rapamycin, primary screen, strain BY4716, OD600, 96 h (AID 1091); settings: higher = more signal, called active from +8 up or from −8 down; also: test concentration not given here
[5] = target: Torsin-1A-interacting protein 2 (Homo sapiens) (UniProt Q8NFQ8); assay: LULL1 binders on small-molecule microarray, primary screen, cell lysate, human LULL1 lysate, 635/667 nm fluorescence (AID 1092); settings: hLULL1 lysate binding, 635 nm fluorescence, higher = more signal;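 also: probe is lysate of COS7 cells overexpressing human LULL1; score merges per-feature 667 nm fluorescence with signal-to-noise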
Sequence of Torsin-1A-interacting protein 2 (Homo sapiens) (Q8NFQ8 whole entry, looked up): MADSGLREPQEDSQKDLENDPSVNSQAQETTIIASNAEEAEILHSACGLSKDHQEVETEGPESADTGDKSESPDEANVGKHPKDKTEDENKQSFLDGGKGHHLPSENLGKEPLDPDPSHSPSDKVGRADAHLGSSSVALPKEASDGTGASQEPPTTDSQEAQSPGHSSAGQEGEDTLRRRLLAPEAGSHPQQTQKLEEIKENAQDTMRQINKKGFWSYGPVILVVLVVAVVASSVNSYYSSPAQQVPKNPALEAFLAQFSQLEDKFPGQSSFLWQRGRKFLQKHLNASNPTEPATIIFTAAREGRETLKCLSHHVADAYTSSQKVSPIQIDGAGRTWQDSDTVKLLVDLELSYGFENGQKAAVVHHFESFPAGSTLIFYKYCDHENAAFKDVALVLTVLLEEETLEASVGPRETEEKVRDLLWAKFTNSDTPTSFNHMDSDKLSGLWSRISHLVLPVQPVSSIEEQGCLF

[6] = E. coli growth modulation, two-sided OD650, primary screen, E. coli filamentation project, strain DRC41, 24 h (AID 1093); settings: OD650, 24 h, higher = more signal, called active from +8 up or from −8 down;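 also: MC1000 strain lacking acrAB efflux and sulA so SOS filamentation is blocked; test concentration not given here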
[7] = small-molecule microarray binders of probe aLefty2, primary screen, biochemical, biotinylated probe, 635/667 nm fluorescence (AID 1094); settings: higher = more signal;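 also: score merges spot fluorescence near 667 nm with spot signal-to-noise ratio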
[8] = system: Noggin (protein binding on small-molecule microarray); assay: Noggin binders on small-molecule microarray, primary screen, biochemical, 635/667 nm fluorescence (AID 1095); settings: 635 nm fluorescence, higher = more signal;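 also: score merges 667 nm feature fluorescence with signal to noise over triplicate slides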
[9] = target: Neurogenic locus notch homolog protein 3 (Homo sapiens) (UniProt Q9UM47); assay: NOTCH3 binders on small-molecule microarray, primary screen, biochemical, 635/667 nm fluorescence (AID 1096); settings: NOTCH3 binding, 635 nm fluorescence, higher = more signal
Sequence of Neurogenic locus notch homolog protein 3 (Homo sapiens) (Q9UM47 whole entry, looked up): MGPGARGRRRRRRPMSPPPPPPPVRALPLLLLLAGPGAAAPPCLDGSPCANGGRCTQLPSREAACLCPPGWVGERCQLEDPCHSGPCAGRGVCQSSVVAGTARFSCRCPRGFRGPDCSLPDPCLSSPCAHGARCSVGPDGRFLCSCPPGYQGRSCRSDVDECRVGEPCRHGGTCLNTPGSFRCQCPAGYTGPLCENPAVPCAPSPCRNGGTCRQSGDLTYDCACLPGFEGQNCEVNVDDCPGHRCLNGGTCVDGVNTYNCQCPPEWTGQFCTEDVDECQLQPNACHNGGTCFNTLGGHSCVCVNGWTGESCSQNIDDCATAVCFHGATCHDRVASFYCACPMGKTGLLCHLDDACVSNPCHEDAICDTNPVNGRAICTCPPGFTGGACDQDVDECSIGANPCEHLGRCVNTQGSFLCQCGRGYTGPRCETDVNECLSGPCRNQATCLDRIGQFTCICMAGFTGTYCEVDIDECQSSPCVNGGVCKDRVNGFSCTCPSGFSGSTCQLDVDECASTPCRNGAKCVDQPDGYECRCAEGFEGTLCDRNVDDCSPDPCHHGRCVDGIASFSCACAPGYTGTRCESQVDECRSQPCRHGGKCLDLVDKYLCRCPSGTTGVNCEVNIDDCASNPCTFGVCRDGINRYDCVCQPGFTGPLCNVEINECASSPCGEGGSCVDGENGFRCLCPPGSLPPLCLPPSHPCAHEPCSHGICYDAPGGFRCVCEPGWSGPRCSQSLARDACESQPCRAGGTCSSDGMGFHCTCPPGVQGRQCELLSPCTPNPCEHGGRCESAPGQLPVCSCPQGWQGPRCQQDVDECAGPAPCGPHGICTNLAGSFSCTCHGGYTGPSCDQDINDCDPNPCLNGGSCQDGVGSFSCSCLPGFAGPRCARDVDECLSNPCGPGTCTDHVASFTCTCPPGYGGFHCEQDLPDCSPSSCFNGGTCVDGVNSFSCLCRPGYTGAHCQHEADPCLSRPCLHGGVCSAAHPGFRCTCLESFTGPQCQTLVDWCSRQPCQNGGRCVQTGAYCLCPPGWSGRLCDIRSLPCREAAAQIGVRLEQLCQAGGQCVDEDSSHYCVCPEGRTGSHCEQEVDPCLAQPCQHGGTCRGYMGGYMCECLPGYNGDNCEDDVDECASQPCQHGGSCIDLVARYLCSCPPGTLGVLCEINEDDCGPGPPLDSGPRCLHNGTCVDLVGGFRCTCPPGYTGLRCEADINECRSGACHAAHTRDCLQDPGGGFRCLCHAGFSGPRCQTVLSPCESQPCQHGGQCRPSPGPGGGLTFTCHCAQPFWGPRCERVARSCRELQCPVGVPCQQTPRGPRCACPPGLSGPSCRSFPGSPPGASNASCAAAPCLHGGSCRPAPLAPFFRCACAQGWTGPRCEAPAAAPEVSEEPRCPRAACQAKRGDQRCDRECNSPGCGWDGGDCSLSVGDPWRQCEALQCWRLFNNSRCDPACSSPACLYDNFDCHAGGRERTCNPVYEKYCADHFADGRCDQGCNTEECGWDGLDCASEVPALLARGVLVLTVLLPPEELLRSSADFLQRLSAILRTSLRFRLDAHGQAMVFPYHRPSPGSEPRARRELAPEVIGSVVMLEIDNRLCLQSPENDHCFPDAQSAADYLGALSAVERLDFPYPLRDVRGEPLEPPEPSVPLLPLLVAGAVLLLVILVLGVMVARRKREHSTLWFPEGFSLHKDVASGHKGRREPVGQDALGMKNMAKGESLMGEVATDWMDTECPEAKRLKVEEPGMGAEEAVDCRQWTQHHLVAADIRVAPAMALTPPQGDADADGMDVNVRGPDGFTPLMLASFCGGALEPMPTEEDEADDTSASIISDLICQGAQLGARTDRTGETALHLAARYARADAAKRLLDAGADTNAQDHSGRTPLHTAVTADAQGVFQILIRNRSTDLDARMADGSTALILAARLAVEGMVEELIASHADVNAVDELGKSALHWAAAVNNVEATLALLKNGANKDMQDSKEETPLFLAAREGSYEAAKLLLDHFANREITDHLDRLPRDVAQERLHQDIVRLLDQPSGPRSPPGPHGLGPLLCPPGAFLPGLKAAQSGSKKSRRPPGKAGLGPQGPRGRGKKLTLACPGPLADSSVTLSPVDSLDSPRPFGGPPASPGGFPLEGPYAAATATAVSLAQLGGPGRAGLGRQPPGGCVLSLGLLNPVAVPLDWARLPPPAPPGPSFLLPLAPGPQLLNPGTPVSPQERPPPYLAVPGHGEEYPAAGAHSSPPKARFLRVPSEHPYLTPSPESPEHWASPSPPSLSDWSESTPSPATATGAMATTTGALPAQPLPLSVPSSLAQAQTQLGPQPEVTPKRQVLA

[10] = small-molecule microarray binders of probe aEGFR, primary screen, biochemical, biotinylated probe, 635/667 nm fluorescence (AID 1097); settings: higher = more signal;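 also: probe is a biotinylated anti-EGFR antibody binding compounds printed on slides; score combines fluorescence near 667 nm and signal to noise of each spot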
[11] = system: Plasmodium falciparum Sir2 (PF13_0152, Sir2A); assay: pfSir2 binders on small-molecule microarrays, primary screen, biochemical, small-molecule microarray, 635 nm fluorescence (AID 1098); settings: small-molecule microarray binding, fluorescence 635 nm; higher = more signal;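 also: score merges spot fluorescence intensity with its signal-to-noise ratio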
[12] = small-molecule microarray binders of probe aDKK1, primary screen, biochemical, biotinylated probe, 635/667 nm fluorescence (AID 1099); settings: higher = more signal;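 also: score merges 667nm spot fluorescence with signal to noise across triplicate slides; reference of the scale not given here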
[13] = small-molecule microarray binders of probe aCHRDL2, primary screen, biochemical, biotinylated probe, 635/667 nm fluorescence (AID 1100); settings: higher = more signal
[14] = splicing luciferase reporter signal modulators, primary screen, spliceosome inhibition project, cell-based, HEK293, splice +/- reporter (AID 1101); settings: luminescence, 24 h, higher = more signal, called active from +8 up or from −8 down;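 also: HEK293 cells carrying a splicing-competent luciferase reporter gene; test concentration not given here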
[15] = target: Fibroblast growth factor 10 (Homo sapiens) (UniProt O15520); assay: FGF10 binders on small-molecule microarrays, primary screen, biochemical, small-molecule microarray, 635 nm fluorescence (AID 1102); settings: FGF10 binding, fluorescence 635 nm, higher = more signal
Sequence of Fibroblast growth factor 10 (Homo sapiens) (O15520 whole entry, looked up): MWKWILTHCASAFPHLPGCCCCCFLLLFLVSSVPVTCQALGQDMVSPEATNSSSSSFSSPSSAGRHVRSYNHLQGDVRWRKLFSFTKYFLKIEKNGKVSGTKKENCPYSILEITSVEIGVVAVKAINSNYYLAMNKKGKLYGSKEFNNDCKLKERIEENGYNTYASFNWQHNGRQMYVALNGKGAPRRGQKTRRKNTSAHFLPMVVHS

[16] = system: glycogen synthase kinase-3 (GSK3A per assay name; protocol says GSK3B); assay: GSK3 binders on small-molecule microarrays, primary screen, biochemical, small-molecule microarray, 635 nm fluorescence, GSK3A (AID 1103); settings: small-molecule microarray binding, fluorescence 635 nm; higher = more signal; also: the record names both GSK3A and GSK3B
[17] = target: Epidermal growth factor receptor (Homo sapiens) (UniProt P00533); assay: EGFR binders on small-molecule microarrays, primary screen, biochemical, small-molecule microarray, 635 nm fluorescence (AID 1104); settings: EGFR binding, higher = more signal;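 also: score merges 667 nm emission intensity with spot signal to noise over triplicate slides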
Sequence of Epidermal growth factor receptor (Homo sapiens) (P00533 whole entry, looked up): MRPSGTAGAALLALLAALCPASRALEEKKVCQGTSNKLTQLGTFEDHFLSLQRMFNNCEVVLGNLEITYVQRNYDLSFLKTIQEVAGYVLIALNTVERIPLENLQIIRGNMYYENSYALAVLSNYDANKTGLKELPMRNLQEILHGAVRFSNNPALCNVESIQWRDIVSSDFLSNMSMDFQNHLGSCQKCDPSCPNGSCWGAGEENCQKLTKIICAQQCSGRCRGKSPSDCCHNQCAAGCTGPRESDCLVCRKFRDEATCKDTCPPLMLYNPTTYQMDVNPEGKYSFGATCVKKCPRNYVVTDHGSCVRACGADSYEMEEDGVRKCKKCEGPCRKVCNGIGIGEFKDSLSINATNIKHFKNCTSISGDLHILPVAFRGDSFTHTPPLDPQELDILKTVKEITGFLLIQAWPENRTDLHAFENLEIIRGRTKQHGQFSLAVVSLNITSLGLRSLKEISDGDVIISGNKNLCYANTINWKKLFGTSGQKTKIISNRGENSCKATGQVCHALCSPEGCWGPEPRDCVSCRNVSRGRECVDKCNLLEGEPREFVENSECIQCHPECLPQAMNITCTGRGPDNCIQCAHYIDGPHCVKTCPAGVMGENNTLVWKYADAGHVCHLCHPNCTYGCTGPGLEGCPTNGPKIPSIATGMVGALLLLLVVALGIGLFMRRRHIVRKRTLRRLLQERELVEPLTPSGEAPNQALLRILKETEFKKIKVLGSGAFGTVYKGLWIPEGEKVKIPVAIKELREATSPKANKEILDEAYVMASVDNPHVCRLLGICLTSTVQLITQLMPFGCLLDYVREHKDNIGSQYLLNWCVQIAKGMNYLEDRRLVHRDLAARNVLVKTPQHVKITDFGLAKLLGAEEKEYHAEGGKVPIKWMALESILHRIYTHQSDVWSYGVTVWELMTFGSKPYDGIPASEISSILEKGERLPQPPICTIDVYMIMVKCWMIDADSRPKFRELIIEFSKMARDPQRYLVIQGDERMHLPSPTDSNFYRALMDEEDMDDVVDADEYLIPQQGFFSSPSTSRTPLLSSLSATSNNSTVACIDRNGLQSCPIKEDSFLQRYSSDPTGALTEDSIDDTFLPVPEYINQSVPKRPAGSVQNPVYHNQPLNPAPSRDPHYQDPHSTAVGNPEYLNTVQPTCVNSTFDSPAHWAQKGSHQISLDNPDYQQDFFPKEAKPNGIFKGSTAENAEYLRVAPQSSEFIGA

[18] = target: Follistatin-related protein 3 (Homo sapiens) (UniProt O95633); assay: FSTL3 binders on small-molecule microarrays, primary screen, biochemical, small-molecule microarray, 635 nm fluorescence (AID 1105); settings: FSTL3 binding, higher = more signal;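 also: score merges emission near 667 nm and signal to noise per printed spot across three slides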
Sequence of Follistatin-related protein 3 (Homo sapiens) (O95633 whole entry, looked up): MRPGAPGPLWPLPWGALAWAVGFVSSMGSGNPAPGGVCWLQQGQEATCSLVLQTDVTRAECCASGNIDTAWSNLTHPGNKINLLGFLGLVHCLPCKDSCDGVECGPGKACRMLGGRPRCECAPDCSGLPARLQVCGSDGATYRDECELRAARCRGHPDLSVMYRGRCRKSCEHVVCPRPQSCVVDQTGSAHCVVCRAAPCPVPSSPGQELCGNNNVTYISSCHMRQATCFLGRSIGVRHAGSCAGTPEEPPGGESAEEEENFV

[19] = target: Dickkopf-related protein 1 (Homo sapiens) (UniProt O94907); assay: DKK1 binders on small-molecule microarrays, primary screen, biochemical, small-molecule microarray, 635 nm fluorescence scan (AID 1106); settings: DKK1 binding, higher = more signal;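 also: score merges emission near 667 nm with signal to noise over three replicate slides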
Sequence of Dickkopf-related protein 1 (Homo sapiens) (O94907 whole entry, looked up): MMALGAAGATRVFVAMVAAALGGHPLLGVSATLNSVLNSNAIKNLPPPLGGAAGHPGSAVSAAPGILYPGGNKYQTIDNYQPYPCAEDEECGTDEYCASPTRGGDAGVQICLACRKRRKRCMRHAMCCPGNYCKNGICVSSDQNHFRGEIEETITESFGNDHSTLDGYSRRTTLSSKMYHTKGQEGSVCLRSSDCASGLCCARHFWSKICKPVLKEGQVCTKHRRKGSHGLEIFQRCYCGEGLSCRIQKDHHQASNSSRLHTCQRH

[20] = system: Inhibin beta A chain (activin A); assay: INHBA (activin A) binders on microarrays, primary screen, biochemical, small-molecule microarray, 635 nm fluorescence scan (AID 1107); settings: small-molecule microarray binding, higher = more signal;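 also: mouse activin A protein probed at 4.33 µg/mL on printed slides; score merges bound-protein fluorescence near 667 nm with spot signal-to-noise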

## O=C(CS)NCCCCCNC(=O)[C@H]1C[C@H]2C(=O)N3CCC[C@H]3C(=O)N2[C@H]1c1cccc(OCCO)c1
[1]
  composite z-score: 1.53
[2]
  z-score: 0.436 (inactive)
[3]
  z-score: -0.723 (inactive)
[4]
  z-score: -0.173 (inactive)
[5]
  composite z-score: 2.7
[6]
  z-score: 0.146 (inactive)
[7]
  composite z-score: 0.0124
[8]
  composite z-score: 1.76
[9]
  composite z-score: 1.1
[10]
  composite z-score: -0.0025
[11]
  composite z-score: 1.17
[12]
  composite z-score: 0.0187
[13]
  composite z-score: 0.367
[14]
  z-score: 0.378 (inactive)
[15]
  composite z-score: 1.35
[16]
  composite z-score: 1.32
[17]
  composite z-score: 0.194
[18]
  composite z-score: 1.41
[19]
  composite z-score: 1.57
[20]
  composite z-score: 1.3

## O=C1C[C@@H](O)[C@@H](O)[C@@H]2[C@@H]3C(=O)N(c4ccc(F)cc4F)C(=O)[C@@H]3CC[C@@H]12
[1]
  composite z-score: 0.306
[2]
  z-score: -0.168 (inactive)
[3]
  z-score: -0.413 (inactive)
[4]
  z-score: -0.0694 (inactive)
[5]
  composite z-score: 0.662
[6]
  z-score: 0.315 (inactive)
[7]
  composite z-score: 0.0424
[8]
  composite z-score: 0.438
[9]
  composite z-score: 0.65
[10]
  composite z-score: -0.109
[11]
  composite z-score: 0.341
[12]
  composite z-score: -0.343
[13]
  composite z-score: -0.602
[14]
  z-score: 0.337 (inactive)
[15]
  composite z-score: 0.627
[16]
  composite z-score: 0.169
[17]
  composite z-score: 0.463
[18]
  composite z-score: 0.447
[19]
  composite z-score: 0.612
[20]
  composite z-score: 0.199

## CCN1C(=O)[C@H]2[C@H]3[C@H](O)[C@H](O)CC(=NOCc4ccccc4)[C@@H]3CC[C@H]2C1=O
[1]
  composite z-score: 0.54
[2]
  z-score: -2.27 (inactive)
[3]
  z-score: -0.784 (inactive)
[4]
  z-score: -0.433 (inactive)
[5]
  composite z-score: 0.558
[6]
  z-score: -0.558 (inactive)
[7]
  composite z-score: -0.0917
[8]
  composite z-score: 0.339
[9]
  composite z-score: 0.761
[10]
  composite z-score: -0.0568
[11]
  composite z-score: 0.119
[12]
  composite z-score: 0.214
[13]
  composite z-score: -0.585
[14]
  z-score: -1.02 (inactive)
[15]
  composite z-score: 0.302
[16]
  composite z-score: 0.478
[17]
  composite z-score: 0.33
[18]
  composite z-score: 0.51
[19]
  composite z-score: 0.267
[20]
  composite z-score: 0.383

## O=C1CCCC2OC12C(O)CCc1ccccc1 (stereo not given)
[1]
  composite z-score: -0.071
[2]
  z-score: 0.238 (inactive)
[3]
  z-score: 0.211 (inactive)
[4]
  z-score: 0.164 (inactive)
[5]
  composite z-score: -0.0258
[6]
  z-score: 0.454 (inactive)
[7]
  composite z-score: -0.215
[8]
  composite z-score: 0.373
[9]
  composite z-score: 0.0248
[10]
  composite z-score: 0.395
[11]
  composite z-score: -0.2
[12]
  composite z-score: -0.45
[13]
  composite z-score: -0.503
[14]
  z-score: 0.00999 (inactive)
[15]
  composite z-score: 0.558
[16]
  composite z-score: 0.263
[17]
  composite z-score: 0.548
[18]
  composite z-score: 0.495
[19]
  composite z-score: 0.372
[20]
  composite z-score: 0.399

## O=C(NN=C1C[C@@H](O)[C@@H](O)[C@@H]2[C@@H]3C(=O)N(c4ccc(F)cc4F)C(=O)[C@@H]3CC[C@@H]12)OCc1ccccc1
[1]
  composite z-score: -0.127
[2]
  z-score: 0.615 (inactive)
[3]
  z-score: 0.664 (inactive)
[4]
  z-score: -0.442 (inactive)
[5]
  composite z-score: 1.03
[6]
  z-score: 0.203 (inactive)
[7]
  composite z-score: -0.11
[8]
  composite z-score: -0.0944
[9]
  composite z-score: 0.57
[10]
  composite z-score: -0.0616
[11]
  composite z-score: 0.328
[12]
  composite z-score: -0.269
[13]
  composite z-score: -0.232
[14]
  z-score: 0.464 (inactive)
[15]
  composite z-score: -0.0739
[16]
  composite z-score: -0.0799
[17]
  composite z-score: 0.452
[18]
  composite z-score: 0.297
[19]
  composite z-score: 0.092
[20]
  composite z-score: -0.103

## CO[C@@H]1COC(=O)[C@H](C)NC(=O)[C@@H](C)COC(=O)CCC[C@H]1C
[1]
  composite z-score: 1.27
[2]
  z-score: -0.11 (inactive)
[3]
  z-score: 0.381 (inactive)
[4]
  z-score: -1.14 (inactive)
[5]
  composite z-score: 2.11
[6]
  z-score: -0.183 (inactive)
[7]
  composite z-score: -0.179
[8]
  composite z-score: 0.209
[9]
  composite z-score: -0.0217
[10]
  composite z-score: 0.136
[11]
  composite z-score: 0.957
[12]
  composite z-score: -0.122
[13]
  composite z-score: -0.554
[14]
  z-score: 0.494 (inactive)
[15]
  composite z-score: 0.721
[16]
  composite z-score: 0.115
[17]
  composite z-score: 0.429
[18]
  composite z-score: 1.11
[19]
  composite z-score: 0.705
[20]
  composite z-score: -0.0431

## CC(C)[Si]1(C(C)C)O[C@@H](c2ccccc2)c2cc(C3CC3)nc(-c3ccccc3)c21
[1]
  composite z-score: 0.0587
[2]
  z-score: -0.443 (inactive)
[3]
  z-score: -5.5 (inactive)
[4]
  z-score: -0.215 (inactive)
[5]
  composite z-score: -0.332
[6]
  z-score: -0.867 (inactive)
[7]
  composite z-score: -0.34
[8]
  composite z-score: -0.207
[9]
  composite z-score: 0.492
[10]
  composite z-score: -0.0304
[11]
  composite z-score: -0.792
[12]
  composite z-score: -0.276
[13]
  composite z-score: -0.0652
[14]
  z-score: -0.613 (inactive)
[15]
  composite z-score: -0.0733
[16]
  composite z-score: -0.248
[17]
  composite z-score: -0.337
[18]
  composite z-score: -0.349
[19]
  composite z-score: -0.568
[20]
  composite z-score: -1.07

## CCN1C(=O)[C@H]2[C@H]3[C@H](O)[C@H](O)CC(=NOCC=C(C)CCC=C(C)C)[C@H]3CC[C@H]2C1=O
[1]
  composite z-score: 1.56
[2]
  z-score: -0.541 (inactive)
[3]
  z-score: 0.0853 (inactive)
[4]
  z-score: -1.11 (inactive)
[5]
  composite z-score: 1.52
[6]
  z-score: 0.707 (inactive)
[7]
  composite z-score: -0.0355
[8]
  composite z-score: 1.32
[9]
  composite z-score: 1.13
[10]
  composite z-score: 0.186
[11]
  composite z-score: 0.908
[12]
  composite z-score: -0.338
[13]
  composite z-score: -1.31
[14]
  z-score: 0.886 (inactive)
[15]
  composite z-score: 1.13
[16]
  composite z-score: 1.17
[17]
  composite z-score: 1.18
[18]
  composite z-score: 1.43
[19]
  composite z-score: 1.74
[20]
  composite z-score: 1.1

## COc1cccc([C@H]2Oc3ccc(OC)cc3C(=NO[C@H](C)c3cn([C@@H]4COC[C@H]4O)nn3)[C@@H]2O)c1
[1]
  composite z-score: -0.499
[2]
  z-score: 0.0141 (inactive)
[3]
  z-score: 0.874 (inactive)
[4]
  z-score: 0.467 (inactive)
[5]
  composite z-score: -0.077
[6]
  z-score: -0.398 (inactive)
[7]
  composite z-score: -0.126
[8]
  composite z-score: -0.427
[9]
  composite z-score: -1.34
[10]
  composite z-score: -0.267
[11]
  composite z-score: 0.53
[12]
  composite z-score: -0.393
[13]
  composite z-score: -0.381
[14]
  z-score: -0.992 (inactive)
[15]
  composite z-score: -0.481
[16]
  composite z-score: -1.14
[17]
  composite z-score: -0.0724
[18]
  composite z-score: -0.525
[19]
  composite z-score: 0.0385
[20]
  composite z-score: 0.0726
